Test results from the supplement of paper PMC6555819.

Columns and labels:
Experiment in all cases: PBM binding z-score (relative to random genomic background probes); higher = stronger binding; sequences stand for … in GC…GCGATTGACAGCGTAGAATGAAGG
[1] = test system: FXR:RXRa (NR concentration 270 nM, RXRa partner concentration 90 nM)
How it was run: (§1)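 The probes on custom Agilent 4×180K protein-binding microarrays were double-stranded, with 34-nt variable regions bearing direct-repeat seeds, single-nucleotide variants, half-site ablations and random human genomic background sequences. Incubation lasted 1 h with ligand-free nuclear receptor dimers in PBS pH 7.4, 2% milk, 0.02% Triton X-100, 1 mM DTT, 0.2 mg/mL BSA and 0.4 mg/ml salmon testes DNA. Antibodies against each partner (one per run) detected bound dimers, and fluorescence scans were regression-normalized. Binding z-scores take the random background probes as reference.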

[2] = test system: LXRa:RXRa (NR concentration 270 nM, RXRa partner concentration 90 nM)
How it was run: as §1

[3] = test system: LXRa homodimer (NR concentration 270 nM)
How it was run: as §1

[4] = test system: LXRb:RXRa (NR concentration 270 nM, RXRa partner concentration 90 nM)
How it was run: as §1

[5] = test system: LXRb homodimer (NR concentration 270 nM)
How it was run: as §1

[6] = test system: PPARa:RXRa (NR concentration 270 nM, RXRa partner concentration 90 nM)
How it was run: as §1

[7] = test system: PPARg:RXRa (NR concentration 180 nM, RXRa partner concentration 90 nM)
How it was run: as §1

[8] = test system: PPARg:RXRa 270nM:90nM, anti-RXR (NR concentration 270 nM, RXRa partner concentration 90 nM)
How it was run: as §1

[9] = test system: PPARg:RXRa 30nM:10nM, anti-RXR (NR concentration 30 nM, RXRa partner concentration 10 nM)
How it was run: as §1

[10] = test system: PPARg:RXRa 90nM:30nM, anti-RXR (NR concentration 90 nM, RXRa partner concentration 30 nM)
How it was run: as §1

[11] = test system: PPARg:RXRa DBDmut IVT, anti-RXR (DBD mutation: RXRa K156A/R161A, NR concentration 270 nM, RXRa partner concentration 90 nM)
How it was run: as §1

[12] = test system: PPARg:RXRa IVT, anti-PPARg (NR concentration 270 nM, RXRa partner concentration 90 nM)
How it was run: as §1

[13] = test system: PPARg DBDmut:RXRa IVT, anti-PPARg (DBD mutation: PPARg1 K132A/R137A, NR concentration 270 nM, RXRa partner concentration 90 nM)
How it was run: as §1

[14] = test system: PPARg DBDmut IVT, anti-PPARg (DBD mutation: PPARg1 K132A/R137A, NR concentration 270 nM)
How it was run: as §1

[15] = test system: PPARg homodimer (NR concentration 180 nM)
How it was run: as §1

[16] = test system: PXR homodimer (NR concentration 270 nM)
How it was run: as §1

[17] = test system: RARa:RXR (NR concentration 270 nM, RXRa partner concentration 90 nM)
How it was run: as §1

[18] = test system: RARa homodimer (NR concentration 270 nM)
How it was run: as §1

[19] = test system: RARb:RXRa (NR concentration 270 nM, RXRa partner concentration 90 nM)
How it was run: as §1

Sequence	PBM binding z-score [1]	PBM binding z-score [2]	PBM binding z-score [3]	PBM binding z-score [4]	PBM binding z-score [5]	PBM binding z-score [6]	PBM binding z-score [7]	PBM binding z-score [8]	PBM binding z-score [9]	PBM binding z-score [10]	PBM binding z-score [11]	PBM binding z-score [12]	PBM binding z-score [13]	PBM binding z-score [14]	PBM binding z-score [15]	PBM binding z-score [16]	PBM binding z-score [17]	PBM binding z-score [18]	PBM binding z-score [19]
ATCAAAAGGTCGAAGGTGAGTATACCCACCCGAA	5.02	4	0.531	2.87	0.821	5.02	5.28	5.42	3.17	4.75	0.661	2.86	1.48	0.784	2.7	-0.118	4.72	0.445	4.05
CGTCTAAGGTCAAAGGTCAGTGAAGAGATGACGG	8.79	7.27	4.41	6.95	2.67	7.45	11	8.6	8.75	10.3	4.71	5.84	0.729	0.828	5.87	2.61	8.98	4	6.07
AGAACGAGGGCAATGAGTTCATAGCACGGGTGGC	1.78	2.26	1.48	1.11	-0.445	2.83	2.16	1.57	0.0417	0.912	3.4	3.12	0.564	0.148	0.482	15.2	2.56	0.017	2.79
CTCGAAAGGTCGTGCTCAGGTGAGTACACCAAAC	5.63	3.63	0.149	3.14	0.685	4.94	3.11	4.4	1.61	2.91	1.21	2.09	1.56	1.04	2.94	0.541	4.67	0.374	4.05
ATATGGAGGTTAGCTGGGGTCATTCAGACTAGGC	5.58	6.45	4.02	5.67	1.51	5.04	3.15	3.77	1.68	2.72	2.62	2.93	1.36	1.19	2.73	5.39	5.62	1.8	3.66
GATACAGGGTCAGCTTGAGGCCAGAGTATGGAAA	4.2	2.37	-0.58	2.03	-0.747	3.98	2.71	2.81	0.493	1.56	1.23	2	-0.407	-0.636	1.71	-0.346	3.44	-0.0727	3.72
CGTCCGAGGTCAAAGGTCAGTGAAGAGATGACGG	8.25	7.31	3.51	7.09	2.24	7.17	11.3	9.76	8.58	11.5	4.36	6.35	2.87	3.81	5.95	3.02	8.81	4.96	5.93
CGCCCAAGGTCAGCAGGTCAGTGAAAGCGACGTG	5.7	4.2	0.381	2.99	-0.0743	4.81	3.8	4.59	1.02	2.98	2.94	3.56	0.803	-0.776	3.74	0.324	5.15	1.97	5.18
